Measured values as given in the supplement of paper PMC10338343.
± gives the standard deviation. Over roughly 8,200 sequences, “pre-steady-state target cleavage rate” has its median near 0.024; the highest 2% begin near 1.3. What follows is part of a selection rich in the highest values, with near analogues and random picks from the rest.

Tested on: MIWI (PIWIL1) piRISC loaded with L1MC piRNA (30 nt)
Test: pre-steady-state target cleavage rate (min^-1); MIWI and MILI are mouse PIWI proteins and EfPiwi is from a freshwater sponge; tags in brackets are library labels; higher = faster piRNA-guided slicing of the target
Details: guide: L1MC piRNA 5'p-UAACUAAAUACUAUGCAAGCUGUAGGUCCU
How it was run: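 In HEPES–potassium acetate buffer at 33 °C, […] transcribed, DNA-blocked target RNA library was mixed with 1 nM active affinity-purified piRISC carrying one synthetic guide, with or without 500 nM GTSF1 partner protein, for 0–8 or 0–960 min. Uncleaved targets were sequenced and normalised to depth and to weakly complementary targets; three trials were pooled and k3 was capped at 0.0001 min^-1. The pre-steady-state cleavage rate followed from a burst-and-steady-state fit.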

[1] = auxiliary factor: none (no GTSF1)
[2] = auxiliary factor: 500 nM mouse GTSF1
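Further: 1 nM active piRISC with 0.1 nM target library at 33 °C single turnover.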

Sequence	pre-steady-state target cleavage rate [1]	pre-steady-state target cleavage rate [2]
UCCUCCUACAGUUGCAUAGUAUUUAGUUA	0.00376 ± 0.0017	0.742 ± 0.046
AGGACCUACAGCUUGCAUUGUAUUUAGUUA	0.0656 ± 0.015	0.926 ± 0.04
UCCUGGUACAGCUUGCAUAGUUUUUAGUAA	0.0195 ± 0.0054	0.177 ± 0.037
UCCUGGAACACCUUGGAUAGUAUUUAGUUA	0.00651 ± 0.0022	0.286 ± 0.038
UCCUGGAUCAGCUUGUAUAGUAUUUAGUUA	0.0468 ± 0.012	1.64 ± 0.1
UCGACCUACAGCUUGGAUAGUAUUUACAAA	–	0.179 ± 0.036
AGGACCAACAGCUUGCAUUGUAUUUAGUUA	0.0356 ± 0.0086	0.923 ± 0.044
UCCUGCAACAGCUUGGAUAGUAUUUAGUUA	0.0688 ± 0.012	1.24 ± 0.1
UCCUGCUACAGCUUGCAUAGUAUAUUGUUA	0.0123 ± 0.0026	0.377 ± 0.037
AGGGACCUACAGCUUGCAUAGUAUUUAGUUA	0.102 ± 0.021	1.31 ± 0.086
AGGACCUACAGCUUGCAUAGAUAUUUAGUUA	–	0.143 ± 0.048
UCCUCGUACAGCUUGGAUAGUAUUUAGUUA	0.0636 ± 0.011	1.22 ± 0.062
UCCACCUACAGCUUGCAUAGUAUCUUAGUUA	0.0225 ± 0.005	0.709 ± 0.057
UCGACCUACAGCUUGCAUAGUAUUUUGUUA	0.0471 ± 0.0091	0.921 ± 0.043
UCCUCGUACAGCUUGCAUAGUUUUUAGUUA	0.0475 ± 0.011	0.478 ± 0.013
UGGAGCUACAGCUUCCAUAGUAUUUAGUUA	0.00584 ± 0.0013	0.275 ± 0.047
UGGACCUACCGCUUGCAUAGUAUUUAGUUA	0.0558 ± 0.0098	1.57 ± 0.11
UGCACCUACUGCUUGCAUAGUAUUUAGUUA	0.0725 ± 0.014	1.16 ± 0.097
UCGACCUACAGCUUGCAUAGUAUUUAGAUA	0.0299 ± 0.0074	0.564 ± 0.043
UCCUGGAUGUCCUUACAUAGUAUUUAGUUA	0.0041 ± 0.0017	0.0237 ± 0.0056
UCGACCUACUGCAUGCAUAGUAUUUAGUUA	0.0324 ± 0.0055	1.33 ± 0.056
AGGACCUACAGGUUGCAAAGUAUUUAGUUA	0.0226 ± 0.0041	1.21 ± 0.045
UCGUCCAACAGCUUGCAUAGUAUUUAGUUA	0.0771 ± 0.014	1.4 ± 0.044
UCGACGUACAGCUUGCAUUGUAUUUAGUUA	0.0351 ± 0.0076	0.883 ± 0.027
UCGACCUACAGCUUGGAUAGUAUUUAGAUA	0.0181 ± 0.0047	0.444 ± 0.05
UGGACCAACAGCUAGCAUAGUAUUUAGUUA	0.0347 ± 0.0073	1.36 ± 0.059

Sequence	pre-steady-state target cleavage rate [1]	pre-steady-state target cleavage rate [2]
UGGACCACAGCUUGCAUAGUAUUUAGUUA	0.0744 ± 0.015	1.47 ± 0.083
UGGACCUACAGCUUCGAUAGUAUUUAGUAA	–	0.307 ± 0.04
UCCUGGUUCAGCUUGCAUAGUAUUUAGUUA	0.0721 ± 0.016	0.972 ± 0.042
UGGACCUCAGCUUGCAUAGUAUUUAGUUA	0.055 ± 0.011	1.43 ± 0.094
UCCUGGUUGUGCUUGCAUAGUAUUUAGUUA	0.0455 ± 0.0097	0.584 ± 0.032
UCCUGGUACAGCUUGCAAAGUAUUUAGUUA	0.0405 ± 0.0074	0.711 ± 0.046
UCCACCUUGUGCUUGCAUAGUAUUUACAAA	–	0.0809 ± 0.013
UCCUGGAUGAGCUAGCAUAGUAUAUAGUUA	0.00454 ± 0.0041	0.194 ± 0.031
AGCUGCUACAGCUUGCAUAGUAUUUAGUUA	0.0697 ± 0.012	1.49 ± 0.07
UCCUGGAUGAGCUUGCAUAGUAAUUAGAUA	0.00679 ± 0.0036	0.136 ± 0.034
UCCUGGAUCAGCUUGCAUAGUAUUUAGUAA	0.0287 ± 0.0064	0.96 ± 0.047
UGGACGUACAGCUUGGAUAGUAUUUAGUUA	0.0597 ± 0.01	1.4 ± 0.054
UCCUGCUAGAGCUUGCAUACUAUUUAGUUA	0.0221 ± 0.0058	0.248 ± 0.03
UCGACCUACUGCUUGCAAAGUAUUUAGUUA	0.051 ± 0.01	1.33 ± 0.037
AGGACCUACAGCAUUGCAUAGUAUUUAGUUA	0.0689 ± 0.014	1.28 ± 0.12
UCCAUCUACAGCUUGCAUAGUAUUUAGUUA	0.0538 ± 0.0076	0.731 ± 0.031
UCGACCUACAGCUACCAUAGUAUUUAGUAA	–	0.355 ± 0.037
UGGACCUACACCUUGCUUAGUAUUUAGUUA	0.0262 ± 0.0061	1.1 ± 0.062
UCCUGGAACUGCAUGCAUAGUAUUUAGUUA	0.00687 ± 0.0019	0.442 ± 0.035
UGGACCUUCAGCUUGCAUAGUAUUUAGUUA	0.069 ± 0.011	1.45 ± 0.067
UCCUCCACAGCUUGCAUAGUAUUUAGUUA	0.0534 ± 0.011	0.736 ± 0.027
UCCUGCCACAGCUUGCAUAGUAUUUAGUUA	0.0769 ± 0.013	1.2 ± 0.051
UCCUGGAACAGCUUGCAUUGUAAUUAGUUA	0.018 ± 0.006	0.375 ± 0.032
UCGACCUUGUGCUUGCAUAGUAUUUAGUUA	0.0513 ± 0.0098	0.871 ± 0.038
AGGACCAACAGCUUGCAUAGUAUUUAGUAA	0.0722 ± 0.014	0.974 ± 0.079
UCGACCUACAGCUUGCAUAGUAAUUAGUUA	0.0469 ± 0.012	1.08 ± 0.049

Sequence	pre-steady-state target cleavage rate [1]	pre-steady-state target cleavage rate [2]
AGGACCUACAGCUUGGAUAGUAUUAAGUUA	0.0226 ± 0.004	0.722 ± 0.072
UCCUCCUACAGCGUUGCAUAGUAUUUAGUUA	0.0256 ± 0.0045	0.96 ± 0.057
AGGACCGUACAGCUUGCAUAGUAUUUAGUUA	0.0943 ± 0.019	1.16 ± 0.061
AGGACCUACAGCUUGCAUAGUUAAAUCAAA [g10:g30:cont:t1A]	–	0.159 ± 0.046
UGGACCAUCAGCUUGCAUAGUAUUUAGUUA	0.101 ± 0.019	1.44 ± 0.056
UGGACCUACAGCUUGCAUAGUAUUUAUUA	0.00594 ± 0.0034	0.126 ± 0.015
UGGACCUACAGCUUGCAUAGUAUAUUAGUUA	0.0409 ± 0.0089	1.33 ± 0.079
UCCUGGAUGAGCUUGCAUAGUAUUUAGUAUA	0.0165 ± 0.0055	0.702 ± 0.054
UCCUGGAUGUCGAACGUAUCUAAUUAGUAA	< 0.0001	–
UCGACCUACAGUUGCAUAGUAUUUAGUUA	0.00747 ± 0.0023	0.955 ± 0.065
UCCUGGAUGUCGAUGCAUAGUAUUUAGUGA	–	0.0103 ± 0.0037
ACGACCAACAGCUUGCAUAGUAUUUAGUUA	0.0972 ± 0.018	1.64 ± 0.055
UCCUCCUACACCUUCCAUAGUAUUUAGUUA	–	0.0661 ± 0.024
UCCUGGUACAGCUUGCAUAGUAUUUAGUCUA	0.00718 ± 0.0028	0.0829 ± 0.026
UCCUGGAUGUCGAACCAUAGAAUAUAGUUA	< 0.0001	–
UCCACCUACACCAUGCAUAGUAUUUAGUUA	0.0161 ± 0.003	0.719 ± 0.036
UCCUGGUACAGUUUGCAUAGUAUUUAGUUA	0.0392 ± 0.0063	0.706 ± 0.044
UGGACCUACAGCAAGCAUAGUAUUUACAAA	–	0.273 ± 0.051
UCCUCCUCCAGCUUGCAUAGUAUUUAGUUA	0.0546 ± 0.0092	1.12 ± 0.027
AGGACCUACAGGUUCCAUAGUAUUUAGUUA	–	0.659 ± 0.17
UGGACCUACAGCUUGCAAAGUAUAUAGUUA	0.0204 ± 0.0062	0.895 ± 0.057
AGGACCUACAGCUUGCAUAGAAUUUAGUUA	0.0408 ± 0.011	0.559 ± 0.044
UCGAGGAACAGCUUGCAUAGUAUUUAGUUA	0.057 ± 0.011	1.02 ± 0.076
UCCUGCUACAGCUACCAUAGUAUUUAGUUA	–	0.337 ± 0.032
AGGAUCUACAGCUUGCAUAGUAUUUAGUUA	0.105 ± 0.017	1.7 ± 0.059
UCGACCUACAGCUUGCAUAGAAUUUUCAAA	–	0.369 ± 0.059
